Test [1] is described as follows: qHTS assay to identify small molecule antagonists of the estrogen receptor alpha (ER-alpha) signaling pathway using the BG1 cell line in the presence of 0.1 nM 17-beta-estradiol - cell viability counter screen (AID 1259241). Further: nearly all actives have a fitted effect of over 40% in size. Further: potency means the concentration at half of the fitted maximal effect. The essentials:
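CellTiter-Fluor read (30 min, 37C) on ER-alpha/ERE-luc VM7Luc4E2 cells; 22 hr compound treatment; agonist 0.1 nM E2 final; same-well multiplex.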

The nature of test [2]: qHTS assay to identify small molecule antagonists of the androgen receptor (AR) signaling pathway using the MDA cell line in the presence of 0.5 nM R1881 - cell viability counter screen (AID 1259242). Further: nearly all actives have a fitted effect of over 45% in size. Further: potency means the concentration at half of the fitted maximal effect. The gist of the method: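 Concentration-response screen of compounds for toxicity in MDA-kb2 reporter cells: 16 hr at 37C with 0.5 nM R1881, endpoint live-cell protease fluorescence measured in the reporter wells.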

The nature of test [3]: qHTS assay to identify small molecule HDAC inhibitors (AID 1259364).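 Further: wild-type HCT-116 cells with endogenous class I/II HDAC activity; top concentration of the series differs between compounds; nearly all actives have a fitted effect of over 45% in size.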 The essentials:
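Screening used wild-type human colon HCT-116 cells incubated overnight, dosed with compounds for 2 hours, and assayed with a homogeneous luminogenic HDAC I/II reagent for 30 minutes at room temperature.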

The nature of test [4]: qHTS assay to identify small molecule HDAC inhibitors - cell viability counter screen (AID 1259365). Further: series mostly up to about 92 µM; nearly all actives have a fitted effect of over 50% in size. The gist of the method: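 To flag cytotoxic hits, 1,500 wild-type HCT-116 cells per well, plated the day before, receive test compounds for 2hr at 37 C before CellTiter-Glo reagent and a luminescence read.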
A short description of test [5]: qHTS assay to identify small molecule antagonists of the sonic hedgehog signaling (Shh) pathway - cell viability counter screen (AID 1259367). Further: nearly all actives have a fitted effect of over 55% in size. The gist of the method: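 Tox21 library chemicals were tested on a Gli1-Luc NIH/3T3 clone (2,000 cells/well) stimulated by conditioned medium; viability was quantified as fluorescence from CellTiter-Fluor reagent added at 23 hr.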

Test [6] can be described thus: qHTS assay to identify small molecule agonists of the sonic hedgehog signaling (Shh) pathway (AID 1259368; calls by dose curve; further: nearly all actives have a fitted effect of over 15% in size; further: potency means the concentration at half of the fitted maximal effect;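 on activity change: NIH/3T3-derived 3T3Gli1-Luc cells carrying a stable Gli1-driven firefly luciferase reporter; series mostly up to about 92 µM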). The essentials:
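Hedgehog pathway agonism scored by increased firefly luciferase luminescence in 3T3Gli1-Luc cells treated 24 hr at 37 C; detection used a 30 min room-temperature reagent incubation.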

A short description of test [7]: qHTS assay to identify small molecule agonists of the sonic hedgehog signaling (Shh) pathway - cell viability counter screen (AID 1259366). Further: nearly all actives have a fitted effect of over 50% in size. Further: potency means the concentration at half of the fitted maximal effect. The essentials: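 Fluorescence from CellTiter-Fluor reports live cells in this counter screen. NIH/3T3-derived Gli1-Luc reporter cells receive test compounds for 24hr at 37C; reagent goes in at 23hr.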

Molecules are shown by their SMILES. Values without a mark were called inactive. Results filed as inconclusive are left out. The source made the active and inactive calls. Unless noted, the call rests on the fitted dose curve; in most records, active means well fitted curve in the direction sought with a large enough effect in the repeat runs; inconclusive means weak or mixed curves; inactive means no such curve, though single readings can be large; an effect the other way counts as inactive or inconclusive.
On the % scale 0 is the no-effect control and ±100 the full control effect.

As to `O.O.O.O.O.O.O.O=S(=O)([O-])[O-].[Co+2]`, the Potency entry in test [1], in test [2], in test [3], in test [4] and in test [5] was “inactive” each time. Also, the Potency in test [6] was 61.5 µM (active).
Turning to `CCCCCON=O`, the Potency entry in test [1], in test [2], in test [3], in test [4], in test [7] and in test [6] was “inactive” throughout.
Turning to `[Cl-].[Cl-].[Sn+2]`, the Potency entry in test [1], in test [2], in test [3], in test [4], in test [7] and in test [6] was “inactive” throughout.
In the case of `Clc1c(Cl)c(Cl)c(Cl)c(Cl)c1Cl`, the figures for the activity change, negative = cytotoxicity in test [1] and in test [4] were 2.59% [at 8.39 µM] and 0.165% [at 8.39 µM], respectively. Also, the figures for the viability change, negative = cytotoxic in test [2], in test [7] and in test [5] were 0.413% [at 8.39 µM], 1.7% [at 8.39 µM] and 2.78% [at 8.39 µM], respectively. In addition, in test [3], the activity change, negative = inhibition is 1.74% [at 8.39 µM]. The activity change in test [6] was -0.252% [at 8.39 µM, stronger effect = higher value].
As to `N#Cc1ccc(N(CC(N)=O)CC(F)(F)F)cc1C(F)(F)F`, the Potency result in test [1], in test [2], in test [3], in test [4], in test [7] and in test [5] was “inactive” in each case. Further, in test [6], the Potency result was “inactive”.
As to `Cc1ccn2nc(S(=O)(=O)Nc3c(F)cccc3F)nc2n1`, the Potency entry in test [1], in test [2], in test [3], in test [4], in test [7] and in test [5] was “inactive” each time. In addition, the Potency entry in test [6] was “inactive”.
On to `O=C(Nc1ccc(F)cc1F)c1cccnc1Oc1cccc(C(F)(F)F)c1`, for which the Potency entry in test [1], in test [2], in test [3], in test [4], in test [7] and in test [5] was “inactive” each time. The Potency result in test [6] was “inactive”.
Take `C[C@]12Cc3cn[nH]c3C[C@@H]1CC[C@@H]1[C@@H]2CC[C@@]2(C)[C@H]1CC[C@]2(C)O`: the Potency entry in test [1], in test [2], in test [3], in test [4], in test [7] and in test [6] was “inactive” each time.
Regarding `COc1nc(C)nc(NC(=O)NS(=O)(=O)c2ccccc2Cl)n1`, the Potency entry in test [1], in test [2], in test [3], in test [4], in test [7] and in test [6] was “inactive” throughout.
As to `CCC[CH2][Sn]([CH2]CCC)([O]C(C)=O)[O]C(C)=O`, the Potency is 0.692 µM (active) in test [1], 0.347 µM (active) in test [2] and 6.17 µM (active) in test [7]. In addition, the Potency entry in test [3], in test [4] and in test [6] was “inactive” in each case.
With `CCCCn1cc[n+](C)c1.[Cl][Fe-]([Cl])([Cl])[Cl]`, the Potency entry in test [1], in test [2], in test [3], in test [4], in test [5] and in test [6] was “inactive” each time.
For the molecule `O=[N+]([O-])c1cccc2cccc([N+](=O)[O-])c12`, the Potency result in test [1], in test [2], in test [3], in test [7], in test [5] and in test [6] was “inactive” throughout.
For `C=CCBr`, the Potency result in test [1], in test [2], in test [3], in test [4], in test [7] and in test [6] was “inactive” throughout.
For the molecule `CCCCC(CC)COC(=O)OOC(C)(C)C` (stereo unspecified), the Potency result in test [1], in test [2], in test [3], in test [4], in test [7] and in test [5] was “inactive” in each case. Further, the Potency result in test [6] was “inactive”.
Consider `CN`, for which the Potency result in test [1], in test [2], in test [3], in test [4], in test [7] and in test [5] was “inactive” throughout. In addition, the Potency entry in test [6] was “inactive”.
Take `Clc1cc(Cl)c(-c2cc(Cl)c(Cl)cc2Cl)cc1Cl`: the Potency entry in test [1], in test [2], in test [3], in test [4], in test [7] and in test [5] was “inactive” throughout. In test [6], the Potency entry is “inactive”.
In the case of `CSSC`, the Potency result in test [1], in test [2], in test [3], in test [4], in test [7] and in test [5] was “inactive” throughout. Besides, in test [6], the Potency entry was “inactive”.
As to `CCN(CC)CCN1C(=O)CN=C(c2ccccc2F)c2cc(Cl)ccc21`, the Potency result in test [1], in test [2], in test [3], in test [4], in test [7] and in test [5] was “inactive” each time. For the same molecule, in test [6], the Potency result was “inactive”.
As to `Nc1nc(N)c(N)c(N)n1`, the Potency result in test [1], in test [2], in test [3], in test [4] and in test [6] was “inactive” each time.
As to `N#CCCl`, the Potency entry in test [1], in test [2], in test [3], in test [4], in test [7] and in test [5] was “inactive” each time. The Potency entry in test [6] was “inactive”.
As for `CCCCON=O`, the Potency entry in test [1], in test [2], in test [3], in test [4], in test [7] and in test [5] was “inactive” in each case. Moreover, the Potency result in test [6] is “inactive”.
Take `CNC(=O)CSP(=O)(OC)OC`: the Potency entry in test [1], in test [2], in test [3], in test [4], in test [7] and in test [5] was “inactive” throughout. For the same molecule, the Potency result in test [6] was “inactive”.
Turning to `CC(=O)C(Cl)C(=O)N(C)C` (stereo unspecified), the Potency entry in test [1], in test [2], in test [3], in test [4], in test [7] and in test [5] was “inactive” in each case. Further, the Potency result in test [6] was “inactive”.
For the molecule `COC(=O)c1cc(Oc2ccc(Cl)cc2Cl)ccc1[N+](=O)[O-]`, the Potency entry in test [1], in test [2], in test [3], in test [7], in test [5] and in test [6] was “inactive” in each case.
Consider `N#CSCc1ccccc1`, for which the Potency entry in test [1], in test [2], in test [3], in test [4], in test [7] and in test [6] was “inactive” in each case.
Take `CC(=O)O.CC(=O)O.CC(=O)O.CC(=O)O.CC(=O)O.CC(=O)O.CC(=O)O.O.O.[Cr].[Cr].[Cr]`: the Potency result in test [1], in test [2], in test [3], in test [4], in test [7] and in test [6] was “inactive” each time.
Take `O=C(Cl)c1ccccc1F`: the Potency result in test [1], in test [2], in test [3], in test [4], in test [7] and in test [6] was “inactive” throughout.
With `CC(=O)[O-].CC(=O)[O-].CC(=O)[O-].[Sb+3]`, the activity change, negative = cytotoxicity is -1.06% [at 3.27 µM] in test [1] and -3.57% [at 3.27 µM] in test [4]. The figures for the viability change, negative = cytotoxic in test [2], in test [7] and in test [5] were 2.35% [at 3.26 µM], 5.24% [at 3.27 µM] and 4.31% [at 3.27 µM], respectively. In addition, in test [3], the activity change, negative = inhibition is 2.54% [at 3.27 µM]. In test [6], the activity change is 0.122% [at 3.27 µM, stronger effect = higher value].
